Assay outcomes (PubChem)
FLuc inh: Firefly luciferase inhibition profiling of diverse chemical library using quantitative high-throughput screening; Luciferin 4-monooxygenase (Photinus pyralis), P08659; purified P. pyralis luciferase, luminescence, biochemical; Potency, µM (series often up to 115 µM), actives largely listed as inhibitors; 76,000 tested, 2.5% active; further: nearly all actives have a fitted effect of over 65% in size
Target sequence (P08659 whole entry, looked up): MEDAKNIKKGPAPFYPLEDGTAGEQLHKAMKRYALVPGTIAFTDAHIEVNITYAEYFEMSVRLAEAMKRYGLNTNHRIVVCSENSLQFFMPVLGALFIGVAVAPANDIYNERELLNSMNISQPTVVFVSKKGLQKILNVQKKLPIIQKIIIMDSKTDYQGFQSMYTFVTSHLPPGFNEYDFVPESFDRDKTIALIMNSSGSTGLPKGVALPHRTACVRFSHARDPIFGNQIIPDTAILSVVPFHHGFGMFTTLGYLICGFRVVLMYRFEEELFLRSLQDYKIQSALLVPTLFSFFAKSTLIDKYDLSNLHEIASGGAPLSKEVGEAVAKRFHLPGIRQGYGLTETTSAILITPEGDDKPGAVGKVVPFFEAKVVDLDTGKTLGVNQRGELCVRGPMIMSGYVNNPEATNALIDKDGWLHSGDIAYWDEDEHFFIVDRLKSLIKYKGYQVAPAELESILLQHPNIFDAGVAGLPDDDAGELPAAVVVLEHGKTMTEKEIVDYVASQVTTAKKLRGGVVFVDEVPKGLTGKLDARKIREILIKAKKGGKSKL
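Luminescence read by CCD imaging after purified firefly luciferase (10nM final) was added to substrate buffer holding 10uM D-luciferin and 10uM ATP, pH 7.5, pre-dosed with compound.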
NIH3T3 tox: Cytotoxic Profiling in NIH 3T3 Cell Line of Diverse Libraries Using Quantitative High-Throughput Screening; NIH 3T3 viability, CellTiter-Glo ATP luminescence, 48-72 h; Potency, µM (series often up to 96.7 µM), for inactives: top-dose activity change, negative = cytotoxicity, actives largely listed as inhibitors; 94,000 tested, 4.3% active; AID 1345082, 2018; further: nearly all actives have a fitted effect of over 55% in size
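NIH 3T3 cells at 400 cells/well received 23 nL of compound by pintool and were incubated 48 or 72 h at 37 °C. Viability was read as ATP-coupled CellTiter-Glo luminescence.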
hNpr1 antagonist: Natriuretic polypeptide receptor (hNpr1) antagonism - Primary qHTS; HEK293 hNpr1 GloSensor cGMP, ANP-stimulated luminescence; AID 1347048, 2019; Potency, µM (series often up to 46.3 µM), without a hit: top-dose activity change, negative = inhibition, hits mostly inhibitors; Atrial natriuretic peptide receptor 1 (Homo sapiens), P16066; 76,000 tested, 1.6% active; calls by dose curve; further: nearly all actives have a fitted effect of over 60% in size
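HEK293 cells stably expressing human Npr1 and cGMP GloSensor pGS-40F, loaded 2 h with 2% GloSensor reagent, given compound 30 min at room temperature. Luminescence read before and 20 min after 0.1 nM hNppA.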
HEK cytotox: Cytotoxic Profiling in HEK 293 Cell Line of Diverse Libraries Using Quantitative High-Throughput Screening; Potency, µM (top dose mostly 115 µM), without a hit: at the top dose activity change, negative = cytotoxicity, actives largely listed as inhibitors; 94,000 tested, 6.6% active; HEK 293 viability, ATP luminescence (CellTiter-Glo), 48-72 h; further: nearly all actives have a fitted effect of over 60% in size
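Cells seeded first (HEK 293, 250 cells/well), then compound added by pintool. Incubation ran 48 or 72 hr at 37 degree Celsius. CellTiter-Glo was added and luminescence imaged after 10 min at room temperature.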
An asterisk follows results filed as active; [ ] = another dose, or the depositor's remark. Sampled rows, rich in hits. Any-hit rate of the full collection: about 11%. Unless noted, the call rests on the fitted dose curve; in most records, active means well fitted curve in the direction sought with a large enough effect; inconclusive means small, poorly fitted or top-dose-only effect, or another doubt; inactive means no such curve, though single readings can be large; an effect the other way counts as inactive or inconclusive. On the % scale 0 is the no-effect control and ±100 the full control effect; potency means the concentration at half of the fitted maximal effect.

How did Cc1nn2c(c1-c1ccccc1C(C)C)N(C(=O)c1cc3ccccc3n1C)CCC2 do in these assays?
FLuc inh: inactive; NIH3T3 tox: 22µM*; hNpr1 antagonist: inconclusive; HEK cytotox: 50µM*

How did COc1ccc2nc([C@H]3CCN(Cc4ccccc4F)C3)[nH]c2c1 do in these assays?
FLuc inh: inactive; NIH3T3 tox: inconclusive; hNpr1 antagonist: -3%[70.6 µM]; HEK cytotox: inconclusive

Results for COc1ccc(-c2cn3c(n2)CO[C@@H](CNC2CCCC2)C3)cc1 ?
FLuc inh: inactive; NIH3T3 tox: -19%[138 µM]; hNpr1 antagonist: -2%[70.6 µM]; HEK cytotox: -28%[172 µM]

How did Cn1ncc2c(C(=O)NCc3ccc(F)cc3)cc(-c3ccccc3F)nc21 do in these assays?
NIH3T3 tox: inconclusive; HEK cytotox: -12%

Results for CCN(Cc1ccncc1)C(=O)c1cc(-c2cnn(CC)c2)nc2cc(C)ccc12 ?
FLuc inh: inconclusive; NIH3T3 tox: 2.8µM*; hNpr1 antagonist: -11%; HEK cytotox: inconclusive

What do the screens show for `O=C(C1CC1)N1CCC(C(=O)N2CCC(c3ccccc3)CC2)CC1`?
NIH3T3 tox: inconclusive; HEK cytotox: -26%[172 µM]

Results for COc1cncc(Nc2cnc3ccc(-c4ccc(OC)c(OC)c4)nn23)c1 ?
FLuc inh: inactive; NIH3T3 tox: 20µM*; hNpr1 antagonist: -12%[70.6 µM]; HEK cytotox: 63µM*

Results for Cc1ccc(C2Cn3nnc(-c4noc(COc5cccc(C)c5)n4)c3CO2)cc1 (centres undefined) ?
FLuc inh: inactive; NIH3T3 tox: -8%; hNpr1 antagonist: -21%; HEK cytotox: -14%

How did O=C(OCc1ccccc1)N1CCOCC12CCN(Cc1ncccn1)CC2 do in these assays?
FLuc inh: inactive; NIH3T3 tox: inconclusive; hNpr1 antagonist: 1%[70.6 µM]; HEK cytotox: -12%[172 µM]

How did C[S+](=O)([O-])c1ccc(-c2cc(C(=O)N3CCN(c4ncccn4)CC3)nn3cccc23)cc1 do in these assays?
NIH3T3 tox: -24%; HEK cytotox: 50µM*

What do the screens show for `CC1(COc2cccnc2)COc2ccc(C(=O)Nc3ccc4[nH]ccc4c3)cc2N1` (centres undefined)?
FLuc inh: 40µM*; NIH3T3 tox: 89µM*; hNpr1 antagonist: -13%[70.6 µM]; HEK cytotox: inconclusive

What do the screens show for `c1ccc(-c2nnc3ccc(NC4CC4)nn23)nc1`?
FLuc inh: inactive; NIH3T3 tox: inconclusive; hNpr1 antagonist: 0%[70.6 µM]; HEK cytotox: -17%[230 µM]

What do the screens show for `CN(C)C[C@@H]1CN(Cc2ccccc2)C[C@H]1NC(=O)c1nn(C)c2ccccc12`?
NIH3T3 tox: inconclusive; HEK cytotox: 40µM*

Results for CC(=O)Oc1c(-c2ccc(NC(=O)c3ccco3)cc2)c(-c2cccc(C)c2)nn1-c1ccc(F)cc1 ?
FLuc inh: inconclusive; NIH3T3 tox: inconclusive; hNpr1 antagonist: -26%; HEK cytotox: inconclusive

Results for COc1ccc(C(=O)N2CCCC(C(=O)N3CCC(c4nc5ccncc5[nH]4)CC3)C2)cc1 (centres undefined) ?
NIH3T3 tox: -13%; HEK cytotox: inactive

What do the screens show for `c1ccc(COc2ccccc2CN2CCC3(CCNCC3)C2)cc1`?
FLuc inh: inactive; NIH3T3 tox: 22µM*; hNpr1 antagonist: -1%; HEK cytotox: 28µM*

How did CCOc1ccc(-c2cc3c(=O)n(CCNC(=O)c4ccoc4)ccn3n2)cc1 do in these assays?
FLuc inh: 20µM*; NIH3T3 tox: -25%; hNpr1 antagonist: -5%; HEK cytotox: 45µM*

What do the screens show for `COc1cccc(CC(=O)N2CCN(c3cc(-c4ccc(Cl)cc4)[nH]n3)CC2)c1`?
FLuc inh: inactive; NIH3T3 tox: inconclusive; hNpr1 antagonist: inconclusive; HEK cytotox: inconclusive

Results for COc1cccc(-c2ccc(C(=O)NCCN[S+](C)(=O)[O-])cc2)c1 ?
NIH3T3 tox: -25%; HEK cytotox: -37%

Results for CC1=C[C@@H](CNC(=O)Nc2ccc(F)cc2)[C@H](C(C)C)C[C@H]1Cc1nc2c(C)cccc2[nH]1 ?
FLuc inh: inconclusive; NIH3T3 tox: 40µM*; hNpr1 antagonist: -23%; HEK cytotox: inconclusive

Results for CC(C)(C)OC(=O)NCCCC(=O)NCc1c[nH]c2ncccc12 ?
FLuc inh: inactive; NIH3T3 tox: -19%; hNpr1 antagonist: 3%; HEK cytotox: inconclusive

What do the screens show for `Cc1cccc(OCCc2noc(C3CCCNC3)n2)c1` (centres undefined)?
FLuc inh: inactive; NIH3T3 tox: -16%; hNpr1 antagonist: 1%; HEK cytotox: inconclusive

What do the screens show for `O=C(c1cc(CN2CCOCC2)on1)N1CCC2(CC1)NCCc1c2[nH]c2ccccc12`?
FLuc inh: inactive; NIH3T3 tox: -25%; hNpr1 antagonist: 8%; HEK cytotox: 32µM*

How did Cc1ccsc1CCNc1cc(C2CC(N)C2)ncn1 (centres undefined) do in these assays?
FLuc inh: inactive; NIH3T3 tox: -24%; hNpr1 antagonist: -26%; HEK cytotox: inconclusive

How did Cc1cn2nc(C(=O)NCc3ccc(Cl)cc3)cc2c(N(C)Cc2ccccc2)n1 do in these assays?
FLuc inh: inactive; NIH3T3 tox: inconclusive; hNpr1 antagonist: -8%; HEK cytotox: inconclusive

Results for Cn1cc(CNc2ccc(-c3nc(-c4cccc(C(F)(F)F)c4)no3)cn2)cn1 ?
FLuc inh: inactive; NIH3T3 tox: inconclusive; hNpr1 antagonist: inconclusive; HEK cytotox: 25µM*

What do the screens show for `CC1=C[C@@H](CNC(=O)c2ccc(C#N)cc2)[C@H](C(C)C)C[C@H]1Cc1nnc(-c2ccncc2)o1`?
FLuc inh: inactive; NIH3T3 tox: inconclusive; hNpr1 antagonist: inconclusive; HEK cytotox: inconclusive

How did FC(F)(F)c1cccc(-c2noc(-c3ccc(NCCN4CCOCC4)nc3)n2)c1 do in these assays?
FLuc inh: inconclusive; NIH3T3 tox: inconclusive; hNpr1 antagonist: 11µM*; HEK cytotox: 11µM*

Results for COCc1ccccc1-c1nccc2c(=O)cc(-c3cnn(C)c3)oc12 ?
FLuc inh: inactive; NIH3T3 tox: inconclusive; hNpr1 antagonist: 1%[70.6 µM]; HEK cytotox: -10%[172 µM]

How did CC1(c2ccccc2)N(Cc2ccc(O)cc2)C(=O)OC12CCN(C(=O)c1cccnc1)CC2 (centres undefined) do in these assays?
FLuc inh: inactive; NIH3T3 tox: 32µM*; hNpr1 antagonist: 3%; HEK cytotox: inactive

How did Fc1ccccc1-c1cc2c(cn1)CN(Cc1ccncc1)CCN2 do in these assays?
FLuc inh: 71µM*; NIH3T3 tox: inconclusive; hNpr1 antagonist: inconclusive; HEK cytotox: inconclusive
